Inconclusive results are not listed. A call without a number means that no potency is given here. Active and inactive are the calls of the source. Calls come from the whole dose curve; as a rule, active = well fitted cell-killing curve with a large enough effect; inconclusive = small, poorly fitted or top-dose-only effect, or effect the other way; inactive = no such curve, though single readings can be large or run the other way.
experiment: Quantitative High-Throughput drug screen in 47 multiple myeloma cell lines against the NCATS MIPE library collection: EJM_DSMZ cell viability assay (AID 1918926; note: nearly all actives have a fitted effect of over 30% in size); conditions: EJM myeloma cell viability, CellTiter-Glo ATP, 48 h; series mostly up to 45.8 µM
Source text: PI: Beverly A. Mock Ph.D.
Laboratory of Cancer Biology and Genetics,
Center for Cancer Research, National Cancer Institute,
National Institute of Health, Bethesda, Maryland
Drug resistance and disease progression are common in multiple myeloma (MM) patients, underscoring the need for new therapeutic combinations. […] We hypothesized that effective combinations would reduce MYC expression and enhance p16 activity. […] These preclinical data identify potentially useful drug combinations for evaluation in drug-resistant MM and reveal potential mechanisms of combined drug sensitivity.
Described herein is the primary MIPE qHTS used to cherrypick compounds. Validated compounds were then further tested for potential synergistic activiy.
[1] Peat TJ, Gaikwad SM, Dubois W, Gyabaah-Kessie N, Zhang S, Gorjifard S, Phyo Z, Andres M, Hughitt VK, Simpson RM, Miller MA, Girvin AT, Taylor A, Williams D, D'Antonio N, Zhang Y, Rajagopalan A, Flietner E, Wilson K, Zhang X, Shinn P, Klumpp-Thomas C, McKnight C, Itkin Z, Chen L, Kazandijian D, Zhang J, Michalowski AM, Simmons JK, Keats J, Thomas CJ, Mock BA. Drug combinations identified by high-throughput screening promote cell cycle transition and upregulate Smad pathways in myeloma. Cancer Lett. 2023 Aug 1;568:216284. doi: 10.1016/j.canlet.2023.216284. Epub 2023 Jun 24. PMID: 37356470; PMCID: PMC10408729.
SEQUENCE No. (e.g., 1, 2, 3, etc.); […] (e.g., Cells, Incubation, Reagent, etc.); VALUE and DESCRIPTION.
1; Cells; 5 uL; white, solid bottom 1536-well Greiner assay plate.
2; Compounds; 23 nL; Kalypsis pin tool (Wako USA) equipped with a 1536-well pin head to transfer to the assay plates.
3; Incubation; 48 hours; 37C incubation.
4; Reagent;5uL; CellTiter Glo (Promega).
5; Detector; 425V; Luminescence; Viewlux PerkinElmer.
NOTES (numbers refer to Sequence numbers above)
1. The cell-based screening methods employed in this study were like those previously published. Briefly, the corresponding myeloma cell lines were screened in 1,536-well plates with 500 cells, 5-uL per well for inhibition of cell viability (assessed by measuring ATP levels with CellTiterGlo).
2. NCATS MIPE 4.0 library of approved and investigational drugs were added using the Kalypsis pin tool. Wells treated with DMSO only for 100% viability and media only wells for 0% viability were used as controls.
3. The assay plates were covered and incubated for 48 hours in a 37C, 5% CO2 incubator with controlled humidity.
4. After 48 hours, CellTilter-GloTM luminescent substrate mix (Promega) reagent was added to the assay plate and plates we incubated for 5 min at room temperature.
5. Signal was measured as median relative luminescence units on a ViewLux (PerkinElmer) multiplate reader.
[1] Heske CM, Davis MI, Baumgart JT, Wilson K, Gormally MV, Chen L, Zhang X, Ceribelli M, Duveau DY, Guha R, Ferrer M, Arnaldez FI, Ji J, Tran HL, Zhang Y, Mendoza A, Helman LJ, Thomas CJ. Matrix Screen Identifies Synergistic Combination of PARP Inhibitors and Nicotinamide Phosphoribosyltransferase (NAMPT) Inhibitors in Ewing Sarcoma. Clin Cancer Res. 2017 Dec 1;23(23):7301-7311. doi: 10.1158/1078-0432.CCR-17-1121. Epub 2017 Sep 12. PMID: 28899971; PMCID: PMC6636827.
Potency is the fitted concentration of half-maximal effect.

Row | SMILES | Potency
1 | C[C@](O)(CS(=O)(=O)c1ccc(F)cc1)C(=O)Nc1ccc(C#N)c(C(F)(F)F)c1 | 372 nM (active)
2 | CCC1(c2ccc(N)cc2)CCC(=O)NC1=O (stereo not given) | inactive
3 | CC(C)C[C@H](CN)CC(=O)O | inactive
4 | CN1C(=O)COc2c(C(=O)NC3CN4CCC3CC4)cc(Cl)cc21 (stereo not given) | inactive
5 | CC(C)c1cccc(C(C)C)c1O | inactive
6 | C[C@]12CC[C@@H]3c4ccc(OC(=O)N(CCCl)CCCl)cc4CC[C@H]3[C@@H]1CC[C@@H]2OP(=O)(O)O | inactive
7 | CC(NC(C)(C)C)C(=O)c1cccc(Cl)c1 (stereo not given) | inactive
8 | O=C(O)CCCc1ccc(N(CCCl)CCCl)cc1 | inactive
9 | COc1cc(OC)c(OC)cc1C=O | inactive
10 | C[C@]12CC[C@H]3[C@@H](CC[C@@]45O[C@H]4C(O)=C(C#N)C[C@]35C)[C@H]1CC[C@H]2O | inactive

Reference: PubChem BioAssay (NCATS)
